Only a selection was taken, and hits are over-represented in it overall.
Tgondii IFNg: T. gondii growth inhibition under IFN-gamma | AID 1259416 | Toxoplasma gondii growth in IFN-gamma-treated host cells; stronger effect = lower value | 3.8% of 69,000 active | activity change, negative = inhibition, % (test concentration not listed); in the data active = activity change below about -70%, passing the limit was not always enough;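 note: host cells are HeLa cells infected with Toxoplasma gondii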
An asterisk follows results filed as active; ! = a repeat was not active.

SMILES | Tgondii IFNg
Cc1ccc(Nc2ncnc3c2cnn3-c2ccc(Cl)cc2)cc1 | 22
Cc1oc(-c2ccc(C(=O)NCCC(C)C)cc2)nc1CN1CCc2ccccc21 | 64
c1ccc2c(CC3=NCCN3)cccc2c1 | -1
Cc1cc(C(=O)N2CCN3CCNC(=O)C3C2)ccc1N1CCOCC1 (configuration not stated) | 0
COc1ccc(S(=O)(=O)N(Cc2nc(-c3ccc(C)cc3)oc2C)c2ccccc2OC)cc1 | -1
CCOc1ccccc1N(Cc1nc(-c2cccc(Cl)c2)oc1C)S(=O)(=O)c1cccs1 | -38
O=C(NCc1ccc(N2CCCC2=O)cc1)c1cccc(Cl)c1 | -3
Cc1nc(-c2ccc(Cl)cc2)sc1CCNC(=O)c1cccc(C(F)(F)F)c1 | -41
COCC(=O)N1CCc2c([nH]c3ccccc23)C1c1ccc(F)cc1 (configuration not stated) | 410
Cc1nc2c(N(CCO)Cc3ccccc3)ncnc2o1 | 5
CSc1ccc(Cl)c(C(=O)Nc2ccc(-c3nc(Cn4cccn4)c(C)o3)cc2)c1 | -93*
Cc1ccc(NC(=O)c2nc(Nc3ccccc3)c3ccccc3n2)c(C)c1 | -41
Brc1ccc2c(c1)C1C=CCC1C(C1CC=CCC1)N2 (configuration not stated) | 27
Cc1cc(C)n(CCn2ccnc2-c2nc[nH]c2C)n1 | -6
Cc1ccc(-c2nc3c(s2)CN(S(=O)(=O)c2ccc(F)cc2F)CC3)cc1 | -88*
Cc1nc(C)c(C(=O)N2C[C@@H](c3ccccc3)[C@H](c3cc(C(F)F)n[nH]3)C2)o1 | -80*
CCc1ccccc1NS(=O)(=O)c1cc2c3c(c1)CCN3C(=O)CC2 | -52
COc1ccc(-c2cc(C(=O)Nc3ccc4nc[nH]c(=O)c4c3)nn2C)cc1 | 21
O=C(c1cc2cccnc2n(Cc2ccc(F)cc2)c1=O)N1CCN(c2ccc(F)cc2)CC1 | -95*
Cc1cncc(CN2CCC(=C3c4ccc(Cl)cc4CCc4cccnc43)CC2)c1 | -4
Cc1cc(C)c(C(=O)N2CCCC(c3nc4c(C)cccc4[nH]3)C2)c(=O)[nH]1 (configuration not stated) | 0
O=C1CCc2cc(S(=O)(=O)N3CCc4ccccc4C3)cc3c2N1CCC3 | 4
O=C(CCNc1ccc(Cl)c(F)c1)c1cccs1 | 67
Cc1ccc(-c2nc(C(=O)N3CCC(C)CC3)c3n2CCCCC3)cc1 | -32
FC(F)(F)c1ccc(-c2nnc3ccc(N4CCCCC4)nn23)cc1 | -109*
SMILES | Tgondii IFNg
COc1ccc2[nH]cc(CCNc3ccc(S(=O)(=O)C(C)C)nn3)c2c1 | -113*
CCOc1ccc(C2c3[nH]c4ccccc4c3CCN2C(=O)c2ccc(C)cc2)cc1 (configuration not stated) | -95*
Cc1nc(-c2cn(C(C)C)c3ncccc23)sc1C(=O)N1CCCC(C)C1 (configuration not stated) | -117*
COc1ccccc1-c1noc(-c2nnn(Cc3nc(-c4cccc(C)c4)oc3C)c2C)n1 | -34
CNC[C@H]1Oc2ncc(-c3cncnc3)cc2C(=O)N([C@H](C)CO)C[C@@H]1C | 468
O=C(CCc1ccccc1)N1CCC2(CC1)Nc1cc(F)ccc1-n1cccc12 | 45
O=C1NCC2(CCCN(C(=O)COCc3nc4ccc(F)cc4[nH]3)C2)O1 (configuration not stated) | 2
CCn1ccnc1CN(C)c1cc(N2CCOCC2)nc(N)n1 | 6
COc1ccccc1CNC(=O)CN1CCC(O)(c2ccccc2C)C1 (configuration not stated) | 4
O=C(CN1CCOCC1)Nc1ccc(Oc2ccccc2)cc1 | 23
CSc1ccc2cc(CN(C)CCc3cn[nH]c3)c(=O)[nH]c2c1 | 4
CC(C)N1CC(C(=O)O)CN2CCN(Cc3nccs3)CC2C1 (configuration not stated) | 6
COc1ccc(F)c(F)c1-c1nccn1Cc1ccccc1-n1cncn1 | 2
CCOC(=O)C(NCc1ccco1)(NC(=O)c1ccco1)C(F)(F)F (configuration not stated) | 82
CCN(C)c1ccnc(C2COCCN2CC2CCOCC2)n1 (configuration not stated) | -1
O=C(c1ccc[nH]1)N1CCN(Cc2cccnc2)c2ncccc2C1 | 2
COc1cccc(CNC(=O)c2nc(Nc3ccc(F)cc3)c3ccccc3n2)c1 | 22
O=C(Nc1cc(C(F)(F)F)cc(C(F)(F)F)c1)c1cc(Cl)ccc1O | -80*
CCN(CC)C(=O)Cn1nc2n(CCOC)c3ccccc3n2c1=O | 47
O=C(c1ccoc1)N1CCn2cc(Cn3cncn3)nc2C1 | -42
Cc1n[nH]c(C)c1C12CC3CC(CC(CC(=O)O)(C3)C1)C2 | -13
C#CCn1c(-c2ccco2)nc2ccccc21 | 98
O=C1CCC2(CCN(c3ncccn3)CC2)N1Cc1ccccc1 | -35
CCn1c(C)nc2cc(NS(=O)(=O)c3ccc4c(c3)C(NC(C)=O)CC4)ccc21 (configuration not stated) | 8
CNC(=O)c1ccc(-c2nc(CN3CCN(S(C)(=O)=O)CC3)c(C)o2)cc1 | -8
SMILES | Tgondii IFNg
COc1ccc(C)cc1NC(=O)Cn1ncc2c(N3CCOCC3)ncnc21 | -44
O=c1[nH]c2cc3c(cc2cc1CNc1cccc2c1CCCC2)OCCO3 | 7
O=C1NC(CC(=O)N2CCCN(c3ccncc3)CC2)c2ccccc21 (configuration not stated) | -2
C[C@H](CO)N1C[C@H](C)[C@H](CN(C)C(=O)c2cnccn2)Oc2cc(C#CCC3CCCC3)ccc2S1(=O)=O | -100*
O=C(CCn1cncn1)N1CCC(n2cc(-c3ccccn3)nn2)CC1 | 12
O=C(NCCc1csc(-c2ccccc2)n1)c1ccc(Cl)cc1 | 399
Cc1[nH]c(-c2ccc(F)cc2)nc1C(=O)O | -34
O=C(Nc1cccc(F)c1)c1c(O)c2cccnc2n(-c2ccccc2)c1=O | 10
CO[C@@H]1CC[C@@H]2CCOc3ccc(C#N)cc3C(=O)N(C)C[C@H](c3ccccc3)CC(=O)N(C)C[C@@H]1O2 | -24
Cc1nn(Cc2nc(-c3ccc(NC(=O)c4ccc(F)cc4F)cc3)oc2C)c(C)c1C | -101*
CCN(CC)c1ncnc2c1cnn2CC(=O)NCc1ccc(OC)cc1 | -99*
Cc1cc(C)nc(Nc2ccc(O)cc2)n1 | -5
O=C(Nc1ccc(F)cc1)N1C[C@@H]2[C@H](c3ccccc31)[C@H](CO)N2Cc1ccccc1Cl | 37
CN1C(=O)c2cc(NC(=O)NCc3ccccc3)ccc2OC[C@@H]2O[C@H](CC(=O)NCC3CCCCC3)CC[C@@H]21 | -87*
CCn1cc(S(=O)(=O)N2CCc3[nH]nc(-c4ccccc4F)c3C2)c(C)n1 | 34
